Screening data deposited in PubChem by several laboratories.
Compounds with a hit are over-represented: about 2.9% of the library has one in this group of screens.
S1P3 antagonist – blocks the human S1P3 receptor; 170,000 tested, 0.27% active; Q99500; AID 485; CHO S1P3 NFAT-BLA reporter, FRET fluorescence, antagonist mode; inhibition, % at 4.98 µM;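 active = inhibition above the plate cutoff, the mean inhibition of test wells on that plate plus 3 SD, cut at about 28% in these data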;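 also: cells challenged with S1P at its EC80 of 0.8 µM; blue over green emission ratio from cleaved BLA substrate after 4 h stimulation; 0% = S1P-stimulated wells and 100% = unstimulated DMSO-only wells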
Target sequence (Q99500 whole entry, looked up): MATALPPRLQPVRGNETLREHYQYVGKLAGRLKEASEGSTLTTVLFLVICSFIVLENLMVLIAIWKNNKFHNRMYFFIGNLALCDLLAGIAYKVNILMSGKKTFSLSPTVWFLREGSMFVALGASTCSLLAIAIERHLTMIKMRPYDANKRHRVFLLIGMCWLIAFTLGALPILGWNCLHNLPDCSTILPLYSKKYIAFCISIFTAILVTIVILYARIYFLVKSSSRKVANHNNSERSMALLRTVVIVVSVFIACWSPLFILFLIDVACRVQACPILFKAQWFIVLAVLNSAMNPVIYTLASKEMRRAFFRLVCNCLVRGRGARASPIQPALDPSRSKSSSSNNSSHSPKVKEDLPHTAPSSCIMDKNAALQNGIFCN
HSF1 inhib – HSF1 inhibition | NIH3T3-HGL HSE-luciferase, MG132-induced, luminescence 8 h; active compounds read low | activity change, negative = inhibition, % at 7.5 µM (by protocol) | 300,000 tested, 0.77% active | AID 2098;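 active = more than half of replicate wells show activity change below -50%, luminescence cut by over half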;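 also: luciferase reports HSF-1 transcriptional activity via heat shock element; 0% = median of DMSO wells and -100% = zero luminescence signal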
Hsp70 act – Hsp70 transcriptional activation, primary screen; 200,000 tested, 0.04% active; AID 1203; HeLa Hsp70 promoter luciferase reporter, luminescence; scaled: vehicle 0, proteasome-inhibitor control 100%; activation, % at 10 µM;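 active = activation above the mean across all tested compounds plus 3 SD, cutoff set per campaign, cut at about 5.5% in these data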;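 also: 100% = MG132 at 30 µM as the positive control and 0% = DMSO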
S1P4 agonist – human S1P4 receptor agonism; S1P4-expressing cell line, agonist reporter assay; activation, % at 4.98 µM; 220,000 tested, 0.35% active; O95977; in the data active = activation above about 11%;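 also: 0% = DMSO vehicle and 100% = reference agonist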
S1P4 antagonist – human S1P4 receptor antagonism; O95977; S1P4-expressing cells, antagonist mode, reporter read-out; inhibition, % at 4.98 µM; 220,000 tested, 0.26% active; AID 1510; in the data active = inhibition above about 29%;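 also: 0% = wells stimulated with agonist and 100% = vehicle wells without agonist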
HSF-1 act – increases HSF-1 driven luciferase reporter signal | NIH3T3-HGL HSF-1 luciferase reporter, MG132, 8 h; 100% = twice DMSO control signal | activation, % at 9 µM | 300,000 tested, 1.7% active | AID 504408;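 active = mean replicate activation of at least 50% with a set share of replicates each reaching 50%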;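 also: 0% = median of the neutral control wells and 100% = twice that signal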
The depositor's hits bear a star; ? = inconclusive; · = no result shown.

SMILES	S1P3 antagonist	HSF1 inhib	Hsp70 act	S1P4 agonist	S1P4 antagonist	HSF-1 act
COc1ccc(NC(=O)C(NCC(C)C)c2ccccc2)cc1Cl (stereo not given)	4	30	0	1	-7	71*
CCOC(=O)c1c(C)n(C)c2ccc(OC)c(NC(=O)CN3CCSCC3)c12	·	-91*	0	-1	-13	-93
CCOC(=O)c1c(-c2ccc(C)cc2)csc1NC(=O)CCN1CCOCC1	2	-7	0	0	-26	4
Nc1nnc(SCc2c(F)cccc2Cl)s1	-21	45	·	0	-8	77*
Cc1cc(NC(=O)c2cc3n(n2)C(C(F)(F)F)CC(c2ccc(Cl)c(Cl)c2)N3)no1 (stereo not given)	55*	-3	0	-1	15	12
O=C(NC(=S)N1CCN(c2ccc(Cl)cc2[N+](=O)[O-])CC1)c1cccs1	12	-66*	-1	-4	2	-68
NNC(=O)c1cccc(COc2ccc(Br)cc2)c1	-12	-35	-1	4	-6	-41
O=C(Nc1ccc(F)cc1F)NC1CC1	3	-13	0	0	1	6
Cc1ccc(C(=O)N/N=c2\oc3ccccc3cc2C(N)=O)cc1	·	8	·	·	·	-10
COc1ccc2c(c1)C1OCCC1C(c1ccco1)N2 (stereo not given)	·	31	·	·	·	56*
COc1cc(CCC(O)CC(=O)CCc2ccccc2)ccc1O (stereo not given)	-16	-2	0	0	-17	-1
CC1=C(C(=O)N2CCOCC2)C(c2ccc(C)cc2)NC(=S)N1 (stereo not given)	-10	-4	0	-1	9	-2
Cc1cccc(C(=O)NNC(=O)CCn2nnc3ccccc32)c1	-21	33	0	1	-1	89*
C/C(=N\Nc1cccc2cccnc12)c1ccccc1O	3	30	0	0	-2	54*
NC(=O)N/N=C/c1ccccc1OC(=O)c1cc2ccccc2oc1=O	·	22	·	·	·	34
CC(=O)c1sc(NC(=O)CSC(C)C(=O)Nc2cc(C)on2)nc1-c1ccccc1 (stereo not given)	·	-4	·	·	·	4
Cc1ccc2c(c1)C1CN(C)CCC1N2Sc1ccccc1[N+](=O)[O-] (stereo not given)	5	-11	·	-1	12	5
COc1cc2c(cc1OC)C(c1cccs1)N(C(=O)c1ccc(S(=O)(=O)N(C)C)cc1)CC2 (stereo not given)	4	-6	·	1	-5	-21
Cc1cc(C)n(-c2ncccc2[N+](=O)[O-])n1	-9	-4	·	0	15	5
O=C(NC(=S)Nc1ncc(Br)cc1Br)c1ccccc1	·	36	·	·	·	76*
CSc1cccc(N2CC(C(=O)Nc3cccc(S(=O)(=O)N4CCCC4)c3)CC2=O)c1 (stereo not given)	·	-12	·	·	·	-1
CCOC(=O)N1CCN(S(=O)(=O)c2ccc(F)c(C(=O)Nc3ccc(C(C)C)cc3)c2)CC1	-6	28	0	2	0	69*
COC(=O)C1=C(N)OC2=C(C(=O)CC(C)(C)C2)C1c1ccccc1OC (stereo not given)	10	3	0	-1	-22	3
COC(=O)c1c(C)[nH]c(C(=O)/C=C/c2ccc(C)cc2)c1C	-5	4	·	1	-23	16
S=C(NCCc1ccc(Cl)cc1)NC1CCCCC1	·	30	·	·	·	58*
SMILES	S1P3 antagonist	HSF1 inhib	Hsp70 act	S1P4 agonist	S1P4 antagonist	HSF-1 act
COC(=O)c1sc(-c2ccc(Cl)cc2)cc1NC(=O)COCC(=O)O	11	-1	·	-1	6	0
Cc1nn(C)cc1S(=O)(=O)Nc1ccc2c(c1)OCCO2	-13	-63*	0	1	-14	-69
COc1ccccc1-c1nnc(SCC(=O)N2CCCC2)o1	·	6	·	·	·	-5
COc1ccc(OCC(=O)Nc2ccncc2)cc1	-9	15	·	-1	-12	37
C#Cc1cccc(NC(=O)c2ccc(Cl)cc2Cl)c1	-5	9	·	1	9	?
Cc1nc2ccccc2c2oc(C(=O)NCc3ccccn3)cc12	29	21	0	0	-6	52*
CC(=O)Nc1ccc(SCC(=O)c2cc(C)n(-c3ccccc3F)c2C)cc1	3	-68*	0	0	-7	-71
FC(F)(F)c1cccc(N2CCN(c3ccc4nnc(-c5ccccc5)n4n3)CC2)c1	8	3	0	-2	1	14
Cc1sc2ncnc(NCCc3ccc(S(N)(=O)=O)cc3)c2c1C	·	-51*	0	2	-55	-61
C#CC[N+](C)(C)CCCCCCCCCC	-7	-10	0	3	-13	-16
c1ccc(Cc2nnc(-c3ccccc3)o2)cc1	25	20	0	5	-11	29
O=S(=O)(Nc1ccccc1O)c1ccc(-c2ccccc2)cc1	-12	59	0	0	-3	65*
COc1ccc(Nc2oc(-c3ccc(OC)cc3)nc2C#N)cc1	9	53	·	1	-4	68*
CC(=O)N1CCC2(CC1)NC(=O)N(c1ccccc1)N2	5	21	0	1	-11	59*
CCCc1ccc(C(=O)O/N=C(\N)c2ccccn2)cc1	·	-83*	·	·	·	-83
Cc1ccc(C(=O)CN2C(=O)c3ccccc3S2(=O)=O)cc1	-12	-75*	·	0	4	-76
CC(C)Sc1nc2ccccc2[nH]1	5	-7	0	-1	-3	-4
COc1ccc(NC(=O)CSc2nnc3ccc(-c4ccccn4)nn23)cc1OC	·	-2	·	·	·	-9
CC(=O)Nc1ccc(NC(=O)CSc2cn(CC(=O)N3CCOCC3)c3ccccc23)cc1	·	-69*	·	·	·	-76
C[C@@H]1[C@H]2[C@@H](O[C@@H]3O[C@H](CO)[C@@H](O)[C@H](O)[C@H]3O)OC=C(C(=O)O)[C@H]2C[C@@H]1O	·	-8	·	·	·	2
COc1cc(NCCCC(C)N)c2ncccc2c1 (stereo not given)	-46	18	0	1	-8	34
O=C1CC(c2ccco2)CC(O)=C1C=Nc1cc(Cl)ccc1O (stereo not given)	·	45	-1	1	0	69*
CN(C)c1ccc(/C=N/NC(=O)c2ccc3c(c2)OCCO3)cc1	·	-55*	·	·	·	-58
O=[N+]([O-])c1cccc(-c2cn(-c3ccccc3)c(=S)[nH]2)c1	-7	33	0	-1	-1	74*
